Experimental data published in PubChem BioAssay (NCI).
About 83,000 compounds went through this panel and 20% of them were active in at least one assay; those are over-represented in the sample as a whole.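 Treatment: one concentration, 48 hours, 96-well format. Scoring: percent growth, with anything below 10 considered active.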 Values without a mark were called inactive. Activity calls are given as the source filed them.

Legend:
Test in all cases: NCI-60 one-dose screen, 48 h (100 = growth as untreated, 0 = no growth, -100 = all killed)
Settings in all cases: 10 µM unless noted
NCI-H23 lung = test system: NCI-H23 lung
NCI-H226 lung = test system: NCI-H226 lung
NCI-H322M lung = test system: NCI-H322M lung
HOP-62 NSCLC = test system: HOP-62 NSCLC
NCI-H460 lung = test system: NCI-H460 lung
HOP-92 NSCLC = test system: HOP-92 NSCLC
NCI-H522 lung = test system: NCI-H522 lung
A549/ATCC NSCLC = test system: A549/ATCC NSCLC
786-0 renal = test system: 786-0 renal
COLO 205 colon = test system: COLO 205 colon
DU-145 prostate = test system: DU-145 prostate
K-562 leukemia = test system: K-562 leukemia
MALME-3M melanoma = test system: MALME-3M melanoma
MDA-MB-231 breast = test system: MDA-MB-231 breast
RXF 393 renal = test system: RXF 393 renal
SF-268 CNS = test system: SF-268 CNS
SF-295 CNS = test system: SF-295 CNS
SF-539 CNS = test system: SF-539 CNS
UACC-257 melanoma = test system: UACC-257 melanoma
M14 melanoma = test system: M14 melanoma

Structure (SMILES) | growth (NCI-H23 lung) | growth (NCI-H226 lung) | growth (NCI-H322M lung) | growth (HOP-62 NSCLC) | growth (NCI-H460 lung) | growth (HOP-92 NSCLC) | growth (NCI-H522 lung) | growth (A549/ATCC NSCLC) | growth (786-0 renal) | growth (COLO 205 colon) | growth (DU-145 prostate) | growth (K-562 leukemia) | growth (MALME-3M melanoma) | growth (MDA-MB-231 breast) | growth (RXF 393 renal) | growth (SF-268 CNS) | growth (SF-295 CNS) | growth (SF-539 CNS) | growth (UACC-257 melanoma) | growth (M14 melanoma)
CCc1n(Cc2ccc3ccccc3c2)cc[n+]1Cc1ccc2ccccc2c1 | -14.6% (active) | 6.75% (active) | 44.3% | 11.9% | 5.54% (active) | -31.4% (active) | -25.4% (active) | 28.5% | 35.7% | -67.5% (active) | 23.8% | 8.91% (active) | -21.9% (active) | -18.9% (active) | 1.07% (active) | 12.5% | 6.3% (active) | 12.6% | -38.2% (active) | -9.48% (active)
COc1cccc(NC(=O)Cn2cc(CN3CCN(c4ccnc5cc(Cl)ccc45)CC3)nn2)c1 | 95% | 81.6% | 91.2% | 71.6% | 97.5% | 41.2% | 80.6% | 87.9% | 99.2% | 112% | 104% | 67.4% | 95.6% | 73.9% | 95% | 84.7% | 87.5% | 87.7% | 102% | 104%
O=C(c1ccccc1)C1C(=O)N2C(=S)N(c3ccccc3)C(=O)C2C1c1ccc(Cl)cc1 (stereo not given) | 88.2% | 74.5% | 94.6% | 93.4% | 86.8% | 91.3% | 94% | 101% | 100% | 112% | 109% | 99.1% | 88.1% | 90.4% | 90.4% | 97.5% | 94.2% | 98% | 101% | 96.3%
CC(C)(C)n1cc(-c2ccnc(NCCNS(=O)(=O)c3cccc4ccccc34)c2)c(-c2cccc(F)c2)n1 | 0.565% (active) | -25.7% (active) | 20.8% | 26.4% | -26.9% (active) | -19.3% (active) | -38.9% (active) | 16.3% | -91.4% (active) | -67.9% (active) | 4.18% (active) | -30% (active) | -73.1% (active) | -8.01% (active) | -52.3% (active) | 29.5% | -68.7% (active) | -74.8% (active) | -8.81% (active) | -19% (active)
CC1=NN(c2nc(SCC(=O)Nc3nc4ccc(C)cc4s3)nc(-c3ccccc3)c2C#N)C(=O)C1 | 105% | 89.4% | 96.7% | 86.4% | 100% | 85% | 91.1% | 107% | 100% | 118% | 113% | 94.7% | 101% | 106% | 94.9% | 97.2% | 103% | 90.3% | 113% | 109%
N#Cc1cccc(NC(=O)c2oc3ccccc3c2-c2cnn(-c3ccccc3)c2)c1 | 83.7% [50 µM] | 72.5% [50 µM] | 74.1% [50 µM] | 92.6% [50 µM] | 84.3% [50 µM] | -23.3% [50 µM] (active) | 59% [50 µM] | 81.4% [50 µM] | 85.7% [50 µM] | 91.8% [50 µM] | 105% [50 µM] | 4.93% [50 µM] (active) | 101% [50 µM] | 82.7% [50 µM] | 75.7% [50 µM] | 92.4% [50 µM] | 74% [50 µM] | 81.5% [50 µM] | 94.7% [50 µM] | 84% [50 µM]
COc1ccc(C(=O)C2C(c3ccc(OC)cc3)CN(C)C23C(=O)Nc2ccccc23)cc1 (stereo not given) | 86.1% | 88% | 103% | 94.3% | 97.7% | 83% | 76.4% | 87.9% | 96% | 105% | 99% | 77.1% | 92.7% | 93.9% | 80.8% | 89.7% | 90.6% | 104% | 97.5% | 98.9%
C/C(=N/O)c1ccc(F)cc1 | 84% | 91.5% | 111% | 92.8% | 36.6% | 109% | 55.4% | 103% | 107% | 90.6% | 5.59% (active) | 92.7% | 130% | 88% | 64.1% | 102% | 75% | 119% | 95.3% | 94.9%
O=C(CN1C(=O)CCC1=O)Nc1ncc(Cc2ccc(F)cc2)s1 | 98.6% | 95.9% | 102% | 105% | 106% | 99.9% | 99% | 108% | 101% | 113% | 106% | 98.5% | 99.8% | 97.4% | 109% | 91.2% | 99.3% | 98.7% | 98.5% | 103%
CCc1nc2c(=O)[nH]cnc2o1 | 107% | 96.4% | 97.8% | 100% | 105% | 72.2% | 108% | 99.7% | 110% | 110% | 112% | 104% | 83.1% | 117% | 102% | 103% | 110% | 94.8% | 107% | 103%
COC(=O)c1ccc2c(c1)C(=O)c1c-2n(CCCN)c(=O)c2cc([N+](=O)[O-])ccc12 | -53.8% (active) | -73.4% (active) | -84.3% (active) |  | -100% (active) | -88.1% (active) | -78.2% (active) | -94% (active) | -98.5% (active) | -100% (active) | -100% (active) | -100% (active) | -96.9% (active) | -100% (active) | -87.5% (active) | -87.2% (active) | -77.4% (active) | -94.2% (active) | -96.1% (active) | -100% (active)
O=C1c2cccc(NCCN=Cc3cc(O)ccc3O)c2C(=O)c2c(NCCN=Cc3cc(O)ccc3O)cccc21 | -26.1% (active) | 6.91% (active) | -11.3% (active) |  | -70.8% (active) | -25.5% (active) | -65% (active) | -55.6% (active) | 0.261% (active) | -41.4% (active) | -68.5% (active) | -94.8% (active) | -24.6% (active) | -41% (active) | -34.2% (active) | -34.9% (active) | -23.6% (active) | -8.67% (active) | 57.9% | -4.47% (active)
CC(C)=CCC[C@](C)(O)[C@H]1CC[C@]2(C)[C@@H]1CC[C@@H]1[C@@]3(C)Cc4nccnc4C(C)(C)[C@@H]3CC[C@]12C | 66.9% | 74.6% | 100% |  | 73.6% | 93.2% | 62.8% | 46.3% | 78.6% | 76.3% | 70.9% | 63.2% | 66.4% | 74.4% | 94.3% | 86.5% | 95.2% | 76.3% | 75.7% | 71.4%
C=C1C(=O)O[C@H]2[C@H]1CC/C(COC(=O)CCSCCC(=O)OC/C1=C/CC[C@@]3(C)O[C@H]3[C@H]3OC(=O)C(=C)[C@@H]3CC1)=C\CC[C@@]1(C)O[C@@H]21 | 9.21% (active) | -39.5% (active) | 80.5% |  | 9.87% (active) | -50.2% (active) | -75.8% (active) | 71.1% | -21.9% (active) | -72.3% (active) | 20.1% | 2.89% (active) | -13.7% (active) | -52.1% (active) | -95.3% (active) | 24.2% | 62.7% | -15.1% (active) | -13.7% (active) | -12% (active)
COc1ccc2[nH]cc(C(c3cc(F)cc(F)c3)c3c[nH]c4ccc(OC)cc34)c2c1 | 67.2% | 97.4% | 70.3% |  | 64.4% | 54.3% | 69.3% | 69.4% | 92.4% | 78.1% | 95.9% | 59% | 206% | 78.8% | 80.5% | 80% | 79.1% | 93.4% | 84.3% | 86.6%
